Records with an inconclusive call do not appear. The source made the active and inactive calls. The call rests on the fitted dose curve; in most records, active means well fitted inhibition curve with a large enough effect; inconclusive means small, poorly fitted or top-dose-only effect; inactive means no such curve, though single readings can be large or run the other way.
Target: Tumor susceptibility gene 101 protein (Homo sapiens) (UniProt Q99816)
Assay: qHTS Assay for Iinhibitors of HIV-1 Budding by Blocking the Interaction of PTAP/TSG101: Hit Validation in TR assay
Details: Tsg101 binding domain + Texas Red-labeled PTAP peptide, fluorescence polarization, 20 min; series mostly up to 57.5 µM; activity change, negative = inhibition: at the top concentration
Method in brief: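 Fluorescence polarization: Tsg101 binding domain (10 uM final) with Texas Red-labelled PTAP peptide (50 nM final) in HEPES pH 7.5, 0.15 M NaCl, Tween 20, EDTA, TCEP; 20 min binding at room temperature after compound addition.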
On the % scale 0 is the no-effect control and ±100 the full control effect; potency means the concentration at half of the fitted maximal effect.

Chain of Tumor susceptibility gene 101 protein (Homo sapiens) (Q99816 whole entry, looked up): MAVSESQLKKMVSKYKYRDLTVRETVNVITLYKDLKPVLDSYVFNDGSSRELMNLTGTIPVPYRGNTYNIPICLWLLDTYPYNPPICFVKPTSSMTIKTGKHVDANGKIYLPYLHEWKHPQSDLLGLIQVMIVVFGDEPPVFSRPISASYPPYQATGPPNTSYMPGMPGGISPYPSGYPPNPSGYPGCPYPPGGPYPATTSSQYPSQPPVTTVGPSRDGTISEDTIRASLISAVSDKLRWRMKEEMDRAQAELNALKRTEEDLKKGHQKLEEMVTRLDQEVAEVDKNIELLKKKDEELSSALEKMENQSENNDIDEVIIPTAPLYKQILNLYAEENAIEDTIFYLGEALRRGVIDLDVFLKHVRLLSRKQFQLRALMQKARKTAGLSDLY

Activity change, negative = inhibition, inactive:
O=c1oc2c(CN3CCCCC3)c(O)ccc2cc1-c1nc2ccccc2[nH]1 -9.27%
COC(=O)C[n+]1cccc2ccccc21 11.3%
CCC(=O)Oc1ccc2c(c1)O/C(=C\c1ccco1)C2=O -3.58%
Cc1c(C(=O)N(C)c2cccc(C(F)(F)F)c2)sc2nc3n(c(=O)c12)CCCCC3 -10.5%
N=C1CCC(=N)c2c1c(O)c1ccccc1c2O -1.22%
Cc1ccc[n+](-c2nc([O-])sc2C=O)c1 -9.3%
O=C1/C(=N\S(=O)(=O)c2cccs2)C([n+]2cccc(Cc3ccccc3)c2)=C([O-])c2ccccc21 2.05%
Nc1cnccc1C(=O)O 3.42%
O=S(=O)(Nc1nc2n(n1)C(c1ccccc1)C=C(c1ccc(Cl)cc1)N2)c1ccccc1 (centres undefined) 39.5%
CN(N=Nc1ccc([N+](=O)[O-])cc1)c1ccccc1 27.1%
CCN(CC)c1nc2ccccc2nc1C(C#N)C(=O)NCCc1ccccc1 (centres undefined) 50.5%
C=CCOc1ccc(C2C(C(=O)c3cccs3)=C(O)C(=O)N2c2nnc(C)s2)cc1 (centres undefined) -3.83%
O=c1[nH]nc(-c2ccc(F)cc2)cc1Cc1ccc(F)cc1 22%
CCn1c(C)cc(C=C2C(=O)c3ccccc3C2=O)c1C -23.1%
O=[N+]([O-])c1ccc(-c2cn3nc(-c4ccccc4)c(-c4ccccc4)nc3n2)cc1 0.23%
Nc1c(C(=O)c2cccs2)sc2nsc(SCCN3CCCCC3)c12 11%
Cc1cc2nc3c(=O)n(Cc4ccccc4)c(=O)[nH]c3nc2cc1N 25.8%
Cc1ccccc1-n1c(SCc2c(C)noc2C)nnc1-c1cccnc1 -5.65%
CCN(CC)c1ccc2cc(-c3nc(-c4ccc(OC)cc4)cs3)c(=O)oc2c1 467%
O=c1oc2ccccc2cc1-c1nc(-c2cccs2)cs1 -12.5%
C/C(N)=C(/C#N)C(=O)CSc1ncnc2ccccc12 -2.93%
CCc1ccc(/C=C2/C(=O)N(C)C(=S)N2CC(=O)OC)s1 -11.4%
CCN(CC)c1ccc2cc(C(=O)NNC(=O)c3ccc(S(=O)(=O)N4CCCCC4)cc3)c(=O)oc2c1 9.6%
Cc1cccc(CCNC(=O)c2sc3nc4n(c(=O)c3c2C)CCCC4)c1 -20.6%
COc1cccc(C(=O)c2sc3nc(-c4ccccc4)cc(C(F)(F)F)c3c2N)c1 -9.9%
Oc1[nH]c2ccccc2c1N=Nc1ccccc1 8.43%
CCCN1CCN(S(=O)(=O)c2cn(C)nc2C)CC1 -28.3%
CCCCCCn1c(=O)[nH]c2nc3cc(N)c(C)cc3nc2c1=O -3.8%
COc1ccccc1NC(=O)/C(C#N)=C/c1cc([N+](=O)[O-])ccc1N1CCCC1 -11.4%
S=C(NCc1ccccc1)Nc1cccc(Cl)c1 -0.728%
CC(OC(=O)c1c2c(nc3ccccc13)/C(=C\c1ccc3c(c1)OCO3)CCC2)C(=O)Nc1ccc(S(N)(=O)=O)cc1 (centres undefined) 27.4%
O=C(OCCN1C(=O)c2cccc3c(N4CCOCC4)ccc(c23)C1=O)c1ccc(Cl)cc1 -16.3%
CCCN(CCC)S(=O)(=O)c1ccc(C(=O)OCCN2C(=O)c3cccc4c(N5CCOCC5)ccc(c34)C2=O)cc1 -6.8%
CCn1nc(-c2ccccc2)c2nc3ccccc3nc21 0.877%
CCOC(=O)c1cc2n(c1N)-c1ccccc1C2=O 2.6%
c1ccc(-c2cn3nc(-c4ccccc4)c(-c4ccccc4)nc3n2)cc1 46.9%
CSC1=NSC2=NC(=O)/C(=C\c3coc4ccccc4c3=O)C(=N)N12 37.4%

Potency, active:
C=CCn1c(=O)[nH]c2nc3cc(N=CN(C)C)c(C)cc3nc2c1=O 18.3 µM
Nc1ccc(-c2c3ccc(=O)cc-3oc3cc(O)ccc23)cc1C(=O)O 36.6 µM

Reference: PubChem BioAssay AID651599 (National Center for Advancing Translational Sciences (NCATS), 2012)
